Test results taken from PubChem BioAssay AID652054 (National Center for Advancing Translational Sciences (NCATS), 2013).
The campaign covered roughly 360,000 compounds. About 9,100 (2.5%) were called active. Another 4% or so got no clear call; they are omitted. Rule as the data show it: active = max response below about -50%; inconclusive = no clear call, values can overlap the other calls; inactive = above that. Shown is part of a subset that was picked to be rich in actives.

Each compound was assayed against D(3) dopamine receptor (Homo sapiens) (UniProt P35462) (assay: qHTS of D3 Dopamine Receptor Antagonist: qHTS). Settings: D3R cells, DiscoveRx beta-arrestin luminescence, antagonist mode; active compounds read low.
Method in brief: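 Cells plated overnight at 1500 cells/well, then exposed to library compounds with dopamine controls for 90 minutes at 37 degrees C. DiscoveRx reagent added for 30–60 minutes at room temperature; luminescence read, quantitative HTS format.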
% is scaled to controls: 0 for no effect and ±100 for the full control effect.

Chain of D(3) dopamine receptor (Homo sapiens) (P35462 whole entry, looked up): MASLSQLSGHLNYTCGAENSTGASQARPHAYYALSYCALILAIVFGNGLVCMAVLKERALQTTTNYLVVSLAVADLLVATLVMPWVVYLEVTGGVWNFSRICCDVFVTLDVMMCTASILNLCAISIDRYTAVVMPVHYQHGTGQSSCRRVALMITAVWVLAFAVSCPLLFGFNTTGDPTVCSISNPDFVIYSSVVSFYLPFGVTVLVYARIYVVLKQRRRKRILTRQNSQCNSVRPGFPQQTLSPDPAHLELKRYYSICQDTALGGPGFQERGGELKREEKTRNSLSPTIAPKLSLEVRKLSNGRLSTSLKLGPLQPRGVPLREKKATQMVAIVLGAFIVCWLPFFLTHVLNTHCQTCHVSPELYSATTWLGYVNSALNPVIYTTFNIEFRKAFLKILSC

| SMILES | max response, negative = inhibition |
| --- | --- |
| Cc1cc(Nc2ccc(C)c(C)c2)n2ncnc2n1 | -15.7% (inactive) |
| COc1cccc(C(O)c2ncc(-c3ccc4ccccc4c3)[nH]2)c1 (stereo unspecified) | 38.7% (inactive) |
| COCCNc1nc(NCc2ccc(NC(C)=O)cc2)c2sccc2n1 | 23.6% (inactive) |
| COc1cc(C(O)c2nc(-c3cnn(C)c3)cs2)ccc1F (stereo unspecified) | -2.22% (inactive) |
| O=C1Nc2ccc([N+](=O)[O-])cc2C1=Nc1cccc(CO)c1 | -77.4% (active) |
| O=C(NCC1CCCO1)c1ccc(S(=O)(=O)Nc2ccc(F)cc2)cc1 (stereo unspecified) | -12.1% (inactive) |
| CCOC(=O)C1CCN(C(=O)Nc2ccc(Cl)cc2)CC1 | 0% (inactive) |
| Cc1ccc(S(=O)(=O)NC(=O)N2CCCN(Cc3ccc(F)cc3)CC2)cc1 | -51.3% (active) |
| COc1ccccc1/C=C/CN1CCC(CO)(Cc2ccccc2)CC1 | -76.1% (active) |
| COc1ccc(OCC(=O)NNC(=O)C2CCC2)cc1 | -0.824% (inactive) |
| CCCCC[C@H](C)N1C[C@@H](COCc2ccccc2)Oc2cc(N3CCC[C@@H]3CO)ccc2S1(=O)=O | 8.76% (inactive) |
| COc1ccc(C(=O)NCC[N+](C)(C)C)cc1 | 7.47% (inactive) |
| O=c1c2c3c(sc2n(CCN2CCCC2)c(=O)n1Cc1ccccc1)CCCCC3 | -21.9% (inactive) |
| O=C(CC(CC(=O)c1ccccc1)c1ccco1)c1ccccc1 | 11.4% (inactive) |
| CC(=O)Nc1ccc(N2C(=O)C3C4CC(=O)C(c5ccccc54)C3C2=O)cc1 (stereo unspecified) | -60% (active) |
| CC1(C(=O)Nc2cccc3c2CCCC3)CCN1C(=O)C1(c2ccccc2)CC1 (stereo unspecified) | 11.6% (inactive) |
| COCCCNC(=O)c1cccc2c(-c3ccc(O)c(OC)c3)coc12 | 0.229% (inactive) |
| Nc1[nH]c(C(=O)c2ccccc2)c(-c2ccncc2)c1C(=O)NCc1cccc2ccccc12 | -9.51% (inactive) |
| CCCNC(=O)c1cc(C2CCCCN2S(=O)(=O)c2cn(C)cn2)on1 (stereo unspecified) | 0.438% (inactive) |
| O=C1C(Cl)=C(Oc2ccccc2)C(=O)c2ccccc21 | -90.6% (active) |
| CC(=O)Nc1ccc(N2C(=O)C3C4C=CC(CC4)C3C2=O)cc1 (stereo unspecified) | 3.35% (inactive) |
| CN(c1ccc(C(=O)N2CCc3ccccc3C2)cc1)S(C)(=O)=O | 30.4% (inactive) |

| SMILES | max response, negative = inhibition |
| --- | --- |
| NC(=O)CSc1nnc(NC(=O)c2ccc(Br)o2)s1 | 4.15% (inactive) |
| CN1OC[C@@H]2CN(S(=O)(=O)c3cccc4ccccc34)[C@H](c3ccc(N4CCCCC4)cc3)C[C@@H]21 | 0% (inactive) |
| C=CS(=O)c1sc(Cl)c(N2CCOCC2)c1[N+](=O)[O-] (stereo unspecified) | -84.2% (active) |
| CCCCCNC(=O)C(c1ccc(OC)cc1)n1c(=O)c(-c2ccccc2)nc2ccccc21 (stereo unspecified) | 3.45% (inactive) |
| Cc1c(Cl)cccc1NC(=O)NCCCN1CCCC1=O | -2.4% (inactive) |
| COc1ccc(NS(=O)(=O)c2cccc3nsnc23)cc1Cl | -6.5% (inactive) |
| COc1ccc(/C=N/N=C/c2c[nH]c(=O)c(C#N)c2Nc2ccccc2)cc1 | 23.9% (inactive) |
| CCOc1ccc(CCN2C(=S)N([C@@H](CC(C)C)CN3CCC[C@@H]3CN3C(=S)NC[C@@H]3Cc3ccc(O)cc3)C[C@@H]2Cc2ccc(O)cc2)cc1 | 1.51% (inactive) |
| CNC[C@H]1OCc2cnnn2CCCC(=O)N([C@H](C)CO)C[C@@H]1C | 11.4% (inactive) |
| Cc1cc(C)c(NC(=O)CN2CCCCCC2)c(C)c1 | 1.9% (inactive) |
| CCC(=O)c1ccc(OCC(O)CN2C(=O)NC(C)(C)C2=O)cc1 (stereo unspecified) | 0% (inactive) |
| CC(=O)Nc1cccc(OCC(=O)/C=C2\N(C)c3ccccc3C2(C)C)c1 | 12.1% (inactive) |
| COC(=O)[C@@]1(Cc2ccc(OC)cc2)[C@H]2c3cc(C(=O)N4CCCC4)n(Cc4ccc(OC(F)(F)F)cc4)c3C[C@H]2CN1C(=O)c1ccccc1 | 20.3% (inactive) |
| CCOC(=O)c1c(C)[nH]c(C)c1C(=O)COC(=O)/C=C/c1cccc([N+](=O)[O-])c1 | 19.7% (inactive) |
| CCCCC[C@H](C)N1C[C@@H](COCc2ccccc2)Oc2cc(N3CC[C@@H](N(C)C)C3)ccc2S1(=O)=O | 18.9% (inactive) |
| CCOC(=O)C1=C(c2ccc(OC)cc2)C(=O)c2ccccc2C1=O | -64% (active) |
| CC(=O)Nc1ccc(CN2CCN(Cc3ccc(F)c(F)c3)C(CCO)C2)cc1 (stereo unspecified) | 7.18% (inactive) |
| CC(=O)Nc1cc(-c2ccc(N3CCN(C)CC3)cc2)cn2c(-c3ccc(F)cc3)cnc12 | -13.9% (inactive) |
| Cc1nc2c(OCc3ccc(Cl)cc3Cl)cccn2c1N(C)CC1CC1 | -58.1% (active) |
| CCN(CC)CCOCCOc1ccc(Cl)c2ccccc12 | -29.6% (inactive) |
| c1ccc(C(c2ccccc2)N2CCN(Cc3nnnn3C3CCCCC3)CC2)cc1 | -13.5% (inactive) |
| CC1(C)CC(=O)C=C(NCCCNC2CCCCC2)C1 | 1.63% (inactive) |

| SMILES | max response, negative = inhibition |
| --- | --- |
| CS/C(=C\C(=O)c1ccco1)Nc1ccccc1Cl | 0.757% (inactive) |
| CCC1NC(=O)c2cccnc2-n2c1nc1ccc(C)cc1c2=O (stereo unspecified) | 16.9% (inactive) |
| COC(=O)CCNC(=O)c1ccc2[nH]c(C)c(C)c2c1 | -22.3% (inactive) |
| O=C(NC(=O)N1CCOCC1)c1ccccc1 | 160% (inactive) |
| CC1(C)OC(=O)C2=C(C[C@@H](C3CC3)O[C@H]2c2ccc(Cl)cc2)O1 | 49.4% (inactive) |
| COc1ccc(-c2nc(CS(=O)CC(=O)NCc3cccnc3)c(C)o2)cc1OC (stereo unspecified) | -53.3% (active) |
| CC(=O)C1=CCC(c2ccccc2)N(S(=O)(=O)c2ccc(C)cc2)C1 (stereo unspecified) | 0% (inactive) |
| Cc1ccc(-c2ccc(C3=CC(=O)CC(C)(C)C3=O)cc2)cc1 | 4.58% (inactive) |
| Cc1cc(C(=O)NC2CCN(Cc3ccccc3)CC2)n[nH]1 | -81.2% (active) |
| COc1ccc(OC)c(NC(=O)c2cc(-c3cc(F)ccc3OCC3CCCO3)n[nH]2)c1 (stereo unspecified) | 8.86% (inactive) |
| Cc1nnc(NC(=O)c2ccc3nccnc3c2)s1 | -10.2% (inactive) |
| COc1ccccc1CNC(=O)CN1CCC(n2cnc3cc(F)ccc32)CC1 | -0.289% (inactive) |
| CCN1C(=NCc2ccc(OC)cc2)N[C@@H](CCc2ccccc2)[C@H](C(=O)NCc2ccc(OC)cc2)[C@H]1C | 4.01% (inactive) |
| COC(=O)C(Cc1c[nH]c2ccccc12)NC(=O)CCNC(=O)c1ccco1 (stereo unspecified) | 40% (inactive) |
| CC(=O)NCc1ccc(S(=O)(=O)NC2CCN(Cc3ccccc3)CC2)cc1 | -11.1% (inactive) |
| CCOC(=O)c1c(S(=O)(=O)Nc2cccc(Cl)c2)c(C)n(C)c1C | -8.27% (inactive) |
| NC(Cc1ccc(F)cc1)c1csc(Nc2nncc3ccccc23)n1 (stereo unspecified) | 7.2% (inactive) |
| CC1CCCN(CC(O)COCc2ccccc2)C1 (stereo unspecified) | -0.0789% (inactive) |
| CCC(C)C(CO)NC(=O)/C=C/[C@H]1O[C@@H](n2cnc3c(NC(=O)c4ccccc4)ncnc32)[C@H](O)[C@@H]1O (stereo partly specified) | 10.7% (inactive) |
| COc1ccc(CN2CCC(C)(Oc3cccc(F)c3)C2)c2ccccc12 (stereo unspecified) | -6.36% (inactive) |
| COCCNc1nc(N)c([N+](=O)[O-])c(N2CCCCCC2)n1 | 16.7% (inactive) |
| CCCCOCCCNC(=O)C[C@@H]1C[C@@]2(C(=O)OC)CCCCC=C2N(CCC2=CCCCC2)C1=O | 0% (inactive) |

| SMILES | max response, negative = inhibition |
| --- | --- |
| CC(Sc1nnc(-c2cccs2)n1C1CC1)C(=O)NCC1CCCO1 (stereo unspecified) | 15.9% (inactive) |
| O=C(Nc1nnc([C@H]2C[C@H](O)[C@@H](CO)O2)s1)c1cccc(Cl)c1 | -110% (active) |
| CCOC(=O)c1cc(-c2sc(NC(=O)c3ccccc3)nc2C)n(-c2ccc(Br)cc2)n1 | 24% (inactive) |
| CSCCC(C(=O)NC(C)(C)C)n1c(-c2ccccc2)nc2ccccc21 (stereo unspecified) | -15.5% (inactive) |
| Cc1ccc(/C=N\n2c(-c3ccccc3)n[nH]c2=S)s1 | -72.1% (active) |
| COCCNCCOCCOc1cccc(OC)c1 | 6.73% (inactive) |
| COc1cc2nnn(-c3ccncc3)c2cc1OC | 28% (inactive) |
| CCCCc1nc2ccc(F)cc2cc1C | 20.6% (inactive) |
| COc1ccc(C(O)C(O)(C(=O)OC(C)C)c2ccc(C)cc2)cc1 (stereo unspecified) | -17.4% (inactive) |
| Clc1ccc(-n2nnnc2-c2cnc(-c3ccccn3)nc2-c2cccs2)cc1 | -60.1% (active) |
| COc1ccccc1CNC(=O)CCn1c(=O)sc2ccccc21 | -166% (active) |
| O=S(=O)(c1ccc(Br)cc1)c1nc(-c2ccccc2)oc1N1CCOCC1 | -1.47% (inactive) |
| Clc1cccc(-c2nc3nc4ccccc4nc3n2Cc2ccco2)c1 | -72.7% (active) |
| Cc1ccc2sc(N(CCN(C)C)C(=O)/C=C/c3cccs3)nc2c1C | -69.2% (active) |
| Cc1cc(OCC(=O)Nc2nccs2)c2c(C)c(C)c(=O)oc2c1 | 52.2% (inactive) |
| Cc1ccc2c(c1)C1CN(C)CCC1N2S(=O)(=O)c1cccc(F)c1 (stereo unspecified) | -54.7% (active) |
| C#CCOCCOCCOCCNc1nc(N2CCN(C(=O)Cn3cc(CCO)nn3)CC2)nc(N2CCN(C(=O)[C@H](CCCCN)n3cc(CCCC)nn3)CC2)n1 | 15.4% (inactive) |
| O=C(CN1C(=O)c2cccc3cccc1c23)Nc1ccccc1 | 5.41% (inactive) |
| CCCNC(=O)C1(C)CCN(C(=O)c2ccccc2OC(F)(F)F)C1 (stereo unspecified) | 7.72% (inactive) |
| Cc1ccc(OCC(=O)Oc2ccccc2[N+](=O)[O-])cc1 | 0.0069% (inactive) |
